From PubChem BioAssay AID1159580 (chemical genetic matrix, 2015)
Among all 5,500 compounds or so, about 2,000 (36%) were called active. Not shown: some 18% with an inconclusive outcome. Cut-off read from the data, not from the text of the source: active = normalized growth mostly below about 0.91 (no sharp cut-off); inconclusive = no clear call, values can overlap the other calls; inactive = mostly above about 0.92. This is one part of the list.

Assay: chemical genetic growth profiling, strain panel (AID 1159580);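 note: tested at 20 µM; growth read once vehicle control cultures reached saturation at 30 °C; 1 = growth at the plate median or of vehicle wells; lower values mean less growth of the strain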
Conditions: growth OD

Measured: normalized growth

CCC(C)C(=O)O[C@H]1[C@H](O)C2C(CN3CC(C)CCC3[C@@]2(C)O)C2C[C@]34O[C@]5(O)C(OC(=O)C(C)(O)CC)CC[C@@]3(C)C5C(OC(C)=O)[C@@H](OC(C)=O)C4[C@@]21O (stereo partly specified)
inactive: S. cerevisiae deletion strains, locus YKL009W, strain mrt4, stronger effect = lower value 1.01 | S. cerevisiae deletion strains, locus YKL068W, stronger effect = lower value 1.01 | S. cerevisiae deletion strains, locus YKL085W, strain MDH1 (second series), stronger effect = lower value 1.03 | S. cerevisiae deletion strains, locus YKL085W, strain MDH1, stronger effect = lower value 1.03 | S. cerevisiae deletion strains, locus YKL160W, strain elf1, stronger effect = lower value 1.04 | S. cerevisiae deletion strains, locus YKL190W, strain CNB1, stronger effect = lower value 1 | S. cerevisiae deletion strains, locus YKR001C, strain vps1, stronger effect = lower value 0.983 | S. cerevisiae deletion strains, locus YKR026C, strain gcn3, stronger effect = lower value 1.01 | S. cerevisiae deletion strains, locus YKR091W, strain srl3, stronger effect = lower value 1.02 | S. cerevisiae deletion strains, locus YLL001W, strain dnm1, stronger effect = lower value 1.02 | S. cerevisiae deletion strains, locus YLL026W, stronger effect = lower value 1.01 | S. cerevisiae deletion strains, locus YLL041C, strain sdh2, stronger effect = lower value 1.04 | S. cerevisiae deletion strains, locus YLR027C, strain aat2, stronger effect = lower value 1.02 | S. cerevisiae deletion strains, locus YLR039C, strain RIC1, stronger effect = lower value 1.02 | S. cerevisiae deletion strains, locus YLR058C, strain SHM2, stronger effect = lower value 1.01 | S. cerevisiae deletion strains, locus YLR102C, strain apc9, stronger effect = lower value 0.995 | S. cerevisiae deletion strains, locus YLR113W, strain HOG1, stronger effect = lower value 0.983 | S. cerevisiae deletion strains, locus YLR221C, strain rsa3, stronger effect = lower value 1.01 | S. cerevisiae deletion strains, locus YLR258W, strain gsy2, stronger effect = lower value 1.01 | S. cerevisiae deletion strains, locus YLR262C, strain YPT6 (second series), stronger effect = lower value 1.02 | S. cerevisiae deletion strains, locus YLR262C, strain YPT6, stronger effect = lower value 1.05 | S. cerevisiae deletion strains, locus YLR268W, strain sec22, stronger effect = lower value 0.984 | S. cerevisiae deletion strains, locus YLR320W, strain mms22, stronger effect = lower value 1.02 | S. cerevisiae deletion strains, locus YLR330W, strain CHS5, stronger effect = lower value 1.01 | S. cerevisiae deletion strains, locus YLR342W, strain FKS1 (second series), stronger effect = lower value 1 | S. cerevisiae deletion strains, locus YLR342W, strain FKS1, stronger effect = lower value 1.01 | S. cerevisiae deletion strains, locus YLR357W, strain rsc2, stronger effect = lower value 1.01 | S. cerevisiae deletion strains, locus YLR370C, strain arc18, stronger effect = lower value 1.03 | S. cerevisiae deletion strains, locus YLR371W, strain rom2, stronger effect = lower value 0.984 | S. cerevisiae deletion strains, locus YLR384C, strain iki3, stronger effect = lower value 1.02 | S. cerevisiae deletion strains, locus YLR418C, strain cdc73, stronger effect = lower value 0.994 | S. cerevisiae deletion strains, locus YML016C, strain PPZ1, stronger effect = lower value 1.01 | S. cerevisiae deletion strains, locus YML032C, strain rad52, stronger effect = lower value 0.989 | S. cerevisiae deletion strains, locus YML120C, strain ndi1, stronger effect = lower value 1.01 | S. cerevisiae deletion strains, locus YML124C, strain tub3, stronger effect = lower value 0.981 | S. cerevisiae deletion strains, locus YMR058W, strain fet3, stronger effect = lower value 1.02 | S. cerevisiae deletion strains, locus YMR078C, strain ctf18, stronger effect = lower value 0.986 | S. cerevisiae deletion strains, locus YMR125W, strain sto1, stronger effect = lower value 1.02 | S. cerevisiae deletion strains, locus YMR129W, stronger effect = lower value 1.02 | S. cerevisiae deletion strains, locus YMR205C, strain PFK2, stronger effect = lower value 1.03 | S. cerevisiae deletion strains, locus YMR223W, strain ubp8, stronger effect = lower value 0.985 | S. cerevisiae deletion strains, locus YMR231W, strain pep5, stronger effect = lower value 1.02 | S. cerevisiae deletion strains, locus YMR263W, strain SAP30, stronger effect = lower value 1 | S. cerevisiae deletion strains, locus YMR307W, strain GAS1, stronger effect = lower value 1.02 | S. cerevisiae deletion strains, locus YNL067W, strain RPL9B, stronger effect = lower value 1.02 | S. cerevisiae deletion strains, locus YNL071W, strain lat1, stronger effect = lower value 1.03 | S. cerevisiae deletion strains, locus YNL128W, strain TEP1, stronger effect = lower value 1.01 | S. cerevisiae deletion strains, locus YNL153C, strain GIM3, stronger effect = lower value 1.01 | S. cerevisiae deletion strains, locus YNL183C, strain NPR1, stronger effect = lower value 0.99 | S. cerevisiae deletion strains, locus YNL209W, strain ssb2, stronger effect = lower value 1.02 | S. cerevisiae deletion strains, locus YNL233W, strain BNI4, stronger effect = lower value 1.01 | S. cerevisiae deletion strains, locus YNL248C, strain rpa49, stronger effect = lower value 1.08 | S. cerevisiae deletion strains, locus YNL250W, strain rad50, stronger effect = lower value 0.984 | S. cerevisiae deletion strains, locus YNL271C, strain bni1, stronger effect = lower value 0.982 | S. cerevisiae deletion strains, locus YNL298W, strain CLA4, stronger effect = lower value 0.991 | S. cerevisiae deletion strains, locus YNL307C, strain MCK1, stronger effect = lower value 0.994 | S. cerevisiae deletion strains, locus YNL322C, strain KRE1 (second series), stronger effect = lower value 1.02 | S. cerevisiae deletion strains, locus YNL322C, strain KRE1, stronger effect = lower value 1.01 | S. cerevisiae deletion strains, locus YNR049C, strain mso1, stronger effect = lower value 1 | S. cerevisiae deletion strains, locus YNR052C, strain pop2, stronger effect = lower value 1 | S. cerevisiae deletion strains, locus YOL006C, strain TOP1, stronger effect = lower value 1.01 | S. cerevisiae deletion strains, locus YOL012C, strain htz1 0.797 | S. cerevisiae deletion strains, locus YOL147C, strain pex11, stronger effect = lower value 0.994 | S. cerevisiae deletion strains, locus YOR001W, strain rrp6, stronger effect = lower value 0.998 | S. cerevisiae deletion strains, locus YOR061W, strain CKA2, stronger effect = lower value 1.01 | S. cerevisiae deletion strains, locus YOR069W, strain VPS5, stronger effect = lower value 1.01 | S. cerevisiae deletion strains, locus YOR070C, strain gyp1, stronger effect = lower value 1.03 | S. cerevisiae deletion strains, locus YOR080W, strain dia2, stronger effect = lower value 1.04 | S. cerevisiae deletion strains, locus YOR083W, strain WHI5, stronger effect = lower value 1.04 | S. cerevisiae deletion strains, locus YOR106W, strain vam3, stronger effect = lower value 1.06 | S. cerevisiae deletion strains, locus YOR136W, strain idh2, stronger effect = lower value 0.984 | S. cerevisiae deletion strains, locus YOR144C, strain elg1, stronger effect = lower value 0.996 | S. cerevisiae deletion strains, locus YOR184W, strain ser1, stronger effect = lower value 0.982 | S. cerevisiae deletion strains, locus YOR231W, strain MKK1, stronger effect = lower value 0.992 | S. cerevisiae deletion strains, locus YOR265W, strain rbl2, stronger effect = lower value 0.998 | S. cerevisiae deletion strains, locus YOR270C, strain vph1, stronger effect = lower value 1.11 | S. cerevisiae deletion strains, locus YOR290C, strain snf2, stronger effect = lower value 1.06 | S. cerevisiae deletion strains, locus YOR316C, strain cot1, stronger effect = lower value 0.99 | S. cerevisiae deletion strains, locus YPL051W, strain arl3, stronger effect = lower value 1.01 | S. cerevisiae deletion strains, locus YPL055C, strain LGE1, stronger effect = lower value 1.02 | S. cerevisiae deletion strains, locus YPL078C, strain atp4, stronger effect = lower value 1.05 | S. cerevisiae deletion strains, locus YPL106C, strain sse1, stronger effect = lower value 0.995 | S. cerevisiae deletion strains, locus YPL240C, strain hsp82, stronger effect = lower value 1.01 | S. cerevisiae deletion strains, locus YPL241C, strain CIN2, stronger effect = lower value 0.988 | S. cerevisiae deletion strains, locus YPL256C, strain CLN2, stronger effect = lower value 1.04 | S. cerevisiae deletion strains, locus YPR119W, strain clb2, stronger effect = lower value 0.984 | S. cerevisiae deletion strains, locus YPR141C, strain kar3, stronger effect = lower value 0.987 | S. cerevisiae deletion strains, locus YPR163C, strain tif3, stronger effect = lower value 0.99 | S. cerevisiae deletion strains, locus YPR167C, strain met16, stronger effect = lower value 0.974 | S. cerevisiae deletion strains, strain wtn01, stronger effect = lower value 0.991 | S. cerevisiae strains, strain wild type, stronger effect = lower value 1
